Test [1] is described as follows: qHTS assay to identify small molecule agonists of the vitamin D receptor (VDR) signaling pathway - cell viability counter screen (AID 743224; active = well fitted curve in the direction sought with a large enough effect in the repeat runs; an effect the other way counts as inactive or inconclusive; note: nearly all actives have a fitted effect of over 50% in size). The note with it: VDR-bla HEK293T viability, CellTiter-Glo luminescence, 16 h; series mostly up to 62.6 µM. The essentials: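 Compounds were pin-transferred onto VDR-bla cells plated 4 h earlier; following 16 h incubation at 37C, cell viability was quantified by CellTiter-Glo luminescence after 30 min at room temperature.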

Test [2] can be described thus: qHTS assay to identify small molecule antagonists of the vitamin D receptor (VDR) signaling pathway - cell viability counter screen (AID 743225; active = well fitted curve in the direction sought with a large enough effect in the repeat runs; an effect the other way counts as inactive or inconclusive; note: nearly all actives have a fitted effect of over 50% in size). To be noted: VDR-bla HEK293T viability, CellTiter-Glo luminescence, 16 h; series mostly up to 61 µM. The essentials:
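Parallel cytotoxicity test: VDR-UAS-bla HEK 293T, 3 nM (final) 1-alpha,25-dihydroxyvitamin D3 with test compound, 16 h, 37C. Endpoint is CellTiter-Glo luminescence in the same wells.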

Test [3] can be described thus: qHTS assay to identify small molecule agonists of the NFkB signaling pathway - cell viability counter screen (AID 1159515). Note: nearly all actives have a fitted effect of over 55% in size. The note with it: NFkB-bla ME-180 viability, CellTiter-Glo luminescence, 5 h; series mostly up to 61 µM. Summed up:
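Parallel cytotoxicity counter screen in ME-180 cells carrying an NFkB-response-element beta-lactamase reporter, 2,000 cells/well. Compound exposure lasted 5 hr at 37 C, 5% CO2. Cell viability was quantified by CellTiter-Glo luminescence.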
(In general: qHTS replaces the single test concentration by a dilution series.)

Test [4] is described as follows: qHTS assay to identify small molecule agonists of the endoplasmic reticulum stress response signaling pathway - cell viability counter screen (AID 1159517).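 Note: HeLa cells carrying an ER stress response element beta-lactamase reporter; nearly all actives have a fitted effect of over 50% in size.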 To be noted: ESRE-bla HeLa viability, CellTiter-Glo luminescence, 5 h; series mostly up to 61 µM. The essentials: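 Cpd-treated ESRE-bla HeLa (5 hr, 37 C) → LiveBLAzer 2 hr RT → CellTiter-Glo 30 min RT → luminescence.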

The nature of test [5]: qHTS assay to identify small molecule antagonists of the retinoid-related orphan receptor gamma (ROR-gamma) signaling pathway - cell viability counter screen (AID 1159520; active = well fitted curve in the direction sought with a large enough effect in the repeat runs; an effect the other way counts as inactive or inconclusive; note: nearly all actives have a fitted effect of over 50% in size; note: potency is the fitted concentration of half-maximal effect). The note with it: Tet-on RORgamma CHO cells viability, ATP luminescence, 16 h; series mostly up to 92.4 µM. The essentials: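 Tet-on ROR gamma CHO cells (1,000/well) were plated 4 hr, given compounds in DMSO for 2 hr at 37 C, then induced with 1 uM final doxycycline for 16 hr. Viability was read as ATP by CellTiter-Glo luminescence after 30 min.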

Test [6] is described as follows: qHTS assay to identify small molecule agonists of the AP-1 signaling pathway - cell viability counter screen (AID 1159525). Note: nearly all actives have a fitted effect of over 55% in size. The note with it: ME-180 AP-1-bla cells viability, ATP luminescence, 5 h; series mostly up to 76.8 µM. The essentials: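 Each titration point was normalised to DMSO and tetra n-octyl ammonium bromide controls. The read was Cell Titer Glo luminescence after 30 min at RT, following 5 h compound exposure of ME-180 AP-1-bla cells at 37 °C.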

A short description of test [7]: qHTS assay to identify small molecule agonists of the AP-1 signaling pathway (AID 1159526). To be noted: ME-180 (cervical carcinoma) AP-1-bla reporter, beta-lactamase FRET ratio, 5 h; series mostly up to 76.8 µM.
The target in test [8] is Retinoic acid receptor RXR-alpha (Homo sapiens) (UniProt P19793). The experiment in a line: qHTS assay to identify small molecule agonists of the RXR signaling pathway (AID 1159527). Note: nearly all actives have a fitted effect of over 35% in size. The note with it: HEK293T RXRa-UAS-bla, beta-lactamase ratio, 16 h; series mostly up to 76.8 µM. Summed up:
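16 hr incubation of compound-treated RXR-alpha-UAS-bla HEK 293T cells (2% charcoal-stripped FBS, 37 C) preceded a 2 hr room-temperature LiveBLAzer FRET substrate step and blue/green fluorescence measurement.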

For test [9], the target named is Nuclear receptor ROR-gamma (Homo sapiens) (UniProt P51449). Put plainly: qHTS assay to identify small molecule antagonists of the retinoid-related orphan receptor gamma (ROR-gamma) signaling pathway (AID 1159521; active = well fitted curve in the direction sought with a large enough effect in the repeat runs; an effect the other way counts as inactive or inconclusive). To be noted: Tet-on RORgamma CHO cells, RORE-luciferase, 16 h; series mostly up to 92.4 µM. The essentials:
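Decreased RORE-driven luciferase luminescence indicates antagonism. Tet-on RORγ CHO cells received compound, then 1 uM final doxycycline 2 h later; signal read after 16 h incubation.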

Results filed as inconclusive are left out. Active and inactive are the calls of the source. Unless noted, calls come from the whole dose curve.

Chain of Retinoic acid receptor RXR-alpha (Homo sapiens) (P19793 whole entry, looked up): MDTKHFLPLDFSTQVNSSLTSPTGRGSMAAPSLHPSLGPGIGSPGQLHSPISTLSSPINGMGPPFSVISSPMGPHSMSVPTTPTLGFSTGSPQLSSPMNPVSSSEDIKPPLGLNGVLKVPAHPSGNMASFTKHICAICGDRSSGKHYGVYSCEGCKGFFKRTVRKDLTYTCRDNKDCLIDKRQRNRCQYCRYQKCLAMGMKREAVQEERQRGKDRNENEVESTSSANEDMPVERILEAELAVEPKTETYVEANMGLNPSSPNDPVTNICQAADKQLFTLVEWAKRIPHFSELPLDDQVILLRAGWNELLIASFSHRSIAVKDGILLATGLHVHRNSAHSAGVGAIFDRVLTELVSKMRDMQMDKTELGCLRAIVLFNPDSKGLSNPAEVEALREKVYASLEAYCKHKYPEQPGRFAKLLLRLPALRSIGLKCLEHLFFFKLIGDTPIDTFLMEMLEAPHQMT

With `O=C(O)C1(C(=O)Nc2ccc(Cl)cc2Cl)CC1`, the Potency result in test [1], in [2], in [3], in test [4], in [5] and in test [6] was “inactive” in each case.
Consider `O=C(c1ccc(F)cc1)C1CCN(CCn2c(=S)[nH]c3ccccc3c2=O)CC1`, for which the Potency entry in test [2], in test [3] and in test [4] was “inactive” throughout.
For `CCOC(=O)c1cccnc1`, the Potency result in [1], in test [2], in test [3], in test [4], in test [5] and in [6] was “inactive” each time. Moreover, the Potency entry in test [7] and in test [8] was “inactive” in each case.
Consider `Nc1ccc(N)c2c1C(=O)c1ccccc1C2=O`, for which the Potency result in test [1], in test [2], in test [3], in test [4], in [7] and in [8] was “inactive” throughout. In [5], the Potency is 21.7 µM (active).
`O=C(Cl)c1cc(C(=O)Cl)cc(C(=O)Cl)c1`: the Potency entry in [1], in test [3], in [4], in [6], in test [7] and in test [8] was “inactive” throughout. In addition, the Potency in [5] is 61.1 µM (active).
`CCCOC(C(=O)OC1CCN(C)CC1)(c1ccccc1)c1ccccc1`: the Potency result in [1], in test [2], in test [3], in [4] and in test [6] was “inactive” in each case. For the same molecule, in [9], the Potency was 13.3 µM (active).
As to `CCO[C@H](Cc1ccc(OCCc2ccc(OS(C)(=O)=O)cc2)cc1)C(=O)O`, the Potency result in test [1], in test [2], in test [3], in test [4], in test [6] and in test [7] was “inactive” in each case.
In the case of `CCNc1cc(O)ccc1C`, the Potency entry in test [1], in test [2], in [3], in test [4], in test [5] and in test [7] was “inactive” throughout. The Potency result in test [8] is “inactive”.

The record behind these values is PubChem BioAssay (Tox21).
